Only a selection was taken, and hits are over-represented in it overall.
Pf Dd2 growth: qHTS Primary assay for Inhibitors of Plasmodium falciparum Dd2 growth in vitro | P. falciparum Dd2 growth, SYBR Green, 72 h | Potency, µM (doses to about 28.9 µM), hits mostly inhibitors | 120,000 compounds, 4.3% hits | AID 1347417, 2020; active = well fitted inhibition curve with a large enough effect; note: nearly all actives have a fitted effect of over 65% in size
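Infected erythrocytes (Dd2, 0.3% parasitemia, 2.5% hematocrit final) are added to compound in RPMI-1640/Albumax II medium, grown 72 h at 37C in low oxygen, then lysed with saponin/Triton-X containing SYBR Green and read by fluorescence.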
Numbers stand for hits; . = inactive; [ ] = dose if it differs, or a comment.

SMILES | Pf Dd2 growth
COc1ccc(CNC[C@H]2COCc3nc4cccnc4n32)cc1 | .
COc1ccc(C(=O)N2CCCCC2c2nc(CCOCC3CCOCC3)no2)cc1F (centres undefined) | .
Cc1ccc(C2(O)CCN(CC(c3ccccc3)c3ccccc3)CC2)nc1 | 2.8µM
CCOc1ccc(-c2cn3c(n2)sc2cc(C(=O)NC4CCCc5ccccc54)ccc23)cc1 (centres undefined) | .
CCn1cc(-c2ccncc2)cc1C(=O)N1CCOCC1 | .
COc1ccc(C2(C(=O)N3CCC(n4cc(-c5nc(C)no5)nn4)CC3)CC2)cc1 | 3.2µM
NCc1ccc(-c2cccc(Cl)c2)cc1 | 10µM
Cc1ccc(NC(=O)CC2Nc3ccccc3NC2=O)cc1C (centres undefined) | .
N#Cc1ccc(C(=O)N2CCCCCNC(=O)[C@@H]3CCCC[C@@H]32)cc1 | .
N#Cc1ccc(CN2CCC3(CC2)CC(c2cccc(C(F)(F)F)c2)=NO3)cc1 | .
CCOCc1cc(CN2CCN(c3ccccc3OC)CC2)c(O)c2ncccc12 | 2µM
COc1ccc(OC)c(C2NC(=O)NC(C)=C2C(=O)Nc2ccc(F)cc2)c1 (centres undefined) | .
Cn1ncc2c(NCc3noc(-c4cccs4)n3)nc(C(C)(C)C)nc21 | .
O=C(c1ccc(F)c(Cl)c1)N1CC(CO)C2(CCNCC2)C1 (centres undefined) | .
Cn1ccnc1CN1CCOC[C@H]1c1ncc(-c2cccc(Cl)c2)[nH]1 | 5µM
CCc1ccccc1Nc1nn2c(=O)c3ccc(C(=O)NC(C)C)cc3nc2s1 | .
Cc1ccc2c(c1)NC(=O)C(CC(=O)Nc1cc(Cl)ccc1C)O2 (centres undefined) | .
COCc1nnc([C@@H]2CC(F)(F)CN2C(=O)Cc2ccccc2C)o1 | .
COc1ccc(-n2nc(C3CCN(Cc4cccnc4)CC3)[nH]c2=O)cc1 | .
COc1ccc(Cl)cc1S(=O)(=O)N1CCN(C(=O)c2cc(-c3ccc(Br)cc3)n[nH]2)CC1 | 10µM
O=C1CC(c2ccccc2)N(C(=O)C2CC2)CCCN(C(=O)Nc2ccccc2)CCN1 (centres undefined) | .
O=C(c1cccc(OC(F)(F)F)c1)N1CCC2(CC1)CC(O)CCO2 (centres undefined) | .
O=C1NC(=NC2CCCC2)C2(CCCN(Cc3ccccc3)C2)N1c1cccnc1 (centres undefined) | .
CC(C)(C)CC(=O)NC1CCN(c2ccc(F)cc2)C1=O (centres undefined) | .
Cc1ccc(Cn2c(CN3CCC(C(=O)NCCc4ccccc4)CC3)cc3ccccc32)cc1 | 7.94µM
SMILES | Pf Dd2 growth
COc1cccc(C2Cn3nnc(-c4nc(-c5ccc(SC)cc5)no4)c3CO2)c1 (centres undefined) | .
Cc1ccccc1-c1nc2cnccn2c1NCCC(=O)N1CCC(C)CC1 | .
O=C(NC1CCCc2c1cnn2-c1ccc(F)cc1F)c1c(F)cccc1Cl (centres undefined) | .
O=C(C1CN(S(=O)(=O)c2cccs2)CC12CCCCC2)N1CCCC1 (centres undefined) | .
COC(=O)C1=C(C)N=C2SC=C(CC(=O)NCc3ccc(F)cc3)N2C1c1cccc(OC)c1 (centres undefined) | .
CCCCc1ccc(NC(=O)CN2C(=O)NC(c3ccccc3OCC)C3=C2COC3=O)cc1 (centres undefined) | .
O=c1[nH]ccn1C1CCN(Cc2ccc(OC(F)(F)F)cc2)CC1 | .
Cc1c(C(=O)Nc2ccccc2Br)oc2ccc(S(=O)(=O)N3CCOCC3)cc12 | .
COCc1nnc2n1CCC(NC(=O)C1CC=CC1)CC2 (centres undefined) | .
CC(C)S(=O)(=O)N1CCC2(CC1)NCCc1c2[nH]c2ccccc12 | .
CCC(=O)N1CCc2cc(CNS(=O)(=O)c3cccs3)ccc21 | .
COCC(NC(=O)c1cc(S(N)(=O)=O)ccc1F)c1ccnn1C (centres undefined) | .
COc1ccc(-c2nc(C3CC3)nc3c2CCN(Cc2ccc(C#N)cc2)CC3)cc1 | 7.94µM
Cc1ccc(C2Cn3nnc(-c4noc(Cc5ccc(F)cc5)n4)c3CO2)cc1 (centres undefined) | .
Cn1nccc1C(=O)N1C[C@@H](Oc2cccnc2)C[C@H]1C(=O)N1CCCC1 | .
Cc1ccc(C(=O)N2CCC(n3cc(-c4nc(-c5ccccc5)no4)nn3)C2)cc1C (centres undefined) | .
O=[S+]1([O-])NC2(CCN(Cc3ccc(C(F)(F)F)cc3)CC2)CNc2ccccc21 | 11µM
C=CCNc1ccccc1C(=O)NC(C(=O)O)c1c(C)n[nH]c1C (centres undefined) | .
CCCn1ncc(CN2CCC(Cc3cccc(C(F)(F)F)c3)(C(=O)OCC)CC2)c1C | 13µM
COc1ccc(-c2cc3c(ccn3C)c(C(=O)NCc3c(C)cc(C)[nH]c3=O)n2)cc1 | .
Cc1ccccc1Nc1c(-c2ccccc2O)nc2sccn12 | .
CN1CCN(C(=O)C2CCCN(C3CCN(c4cc(C#N)ccn4)CC3)C2)CC1 (centres undefined) | .
O=C(N1CCN(c2ccccc2)CC1)C1(CCO)CC12CCOCC2 (centres undefined) | .
Fc1ccc(-c2cnc([C@@H]3COCCN3Cc3ncc[nH]3)[nH]2)cc1 | .
CC(=O)NCC(=O)N1Cc2ccccc2CC2(CCN(C)C2)C1 (centres undefined) | .
SMILES | Pf Dd2 growth
COc1cc(OC)c(NC(=O)C2CCN(S(=O)(=O)c3c(C)noc3/C=C/c3c(C)cc(C)cc3C)CC2)cc1Cl | .
COc1ccccc1N1CCN(C(=O)C2CC(=O)N(c3n[nH]c4cccc(F)c34)C2)CC1 (centres undefined) | 7.1µM
Cc1ccc(C(=O)N2CCC(n3cc(-c4nc(C5CC5)no4)nn3)C2)s1 (centres undefined) | 10µM
CCn1ccc(C(=O)N2CCC(Cc3ccc(C(=O)N4CCOCC4)cc3)CC2)n1 | .
c1ccc(N2CCN(Cc3cccn3-c3nnc(N4CCN(C5CCCCC5)CC4)s3)CC2)cc1 | .
COc1ccc(NC(=O)Cn2c(-c3ccccc3)nc(C)c(CCO)c2=O)cc1OC | .
CC(C)(O)CCc1cccc(C(=O)NCCNc2cccnc2)c1 | .
Cc1ccc(C(=O)N2CCN(C3CCN(CCC(C)C)C3=O)CC2)cc1 (centres undefined) | .
O=C1C(c2ccc(C(F)(F)F)cc2)=C(Nc2ccc(Cl)cc2)c2ccccc21 | 0.89µM
CCc1cc(=O)n(CC(=O)NCc2ccc(OC)cc2)c(N2CCOCC2)n1 | .
O=C(CC1CCCC1)N1CCC(N2C(=O)C(O)C23CCCCC3)CC1 (centres undefined) | .
c1ccc(Cn2ccnc2C2CCN(c3ncnc4ccsc34)CC2)nc1 | .
CCc1ccc(S(=O)(=O)N(C)CC2CCOC2)cc1 (centres undefined) | .[5.79 µM]
CC(C)CNC(=O)C1COC2(CCN(C(=O)c3ccc(F)cc3)CC2)N1C(=O)c1ccccc1 (centres undefined) | .
COc1ccc(C(=O)NC(C(=O)NCC(C)C)C2CCN(C(=O)c3cccc(F)c3)CC2)cc1 (centres undefined) | .
CN(C)C[C@@H]1CN(Cc2ccncc2)C[C@H]1NC(=O)c1cccc(C#N)c1 | .
Cc1cnc(C(=O)NC2C[C@H]3CC[C@@H](C2)N3S(=O)(=O)c2ccc(C)c(F)c2)cn1 (some centres undefined) | .
CC(C)NC(=O)N[C@H]1C[C@H]2C(=O)NC[C@@H](CCC(=O)N3CCCCC3)N2C1 | .
CCOC(=O)c1ccc(NC(=O)CC2Nc3ccccc3NC2=O)cc1 (centres undefined) | 13µM
O=[S+]1([O-])NC2(CCN(Cc3ccncc3)C2)CNc2ccccc21 (centres undefined) | .

Source: PubChem (National Center for Advancing Translational Sciences (NCATS))
